Where “and” joins values, the source holds several entries; their conditions need not be identical. Identical values can stand only once. Among all 410,000 compounds or so, about 310 (0.076%) were called active. A call without a number means that no potency is given here. About 2% were inconclusive and are not listed. This is one part of a sample in which actives are shown more often than they occur. The call rests on the fitted dose curve; in most records, active means well fitted activation curve with a large enough effect; inconclusive means small, poorly fitted or top-dose-only effect, or another doubt; inactive means no such curve, though single readings can be large or run the other way. Some compounds were tested as several samples or in several runs, with calls that do not always agree.
Potency means the concentration at half of the fitted maximal effect.

Sequence of Parathyroid hormone/parathyroid hormone-related peptide receptor (Homo sapiens) (Q03431 whole entry, looked up): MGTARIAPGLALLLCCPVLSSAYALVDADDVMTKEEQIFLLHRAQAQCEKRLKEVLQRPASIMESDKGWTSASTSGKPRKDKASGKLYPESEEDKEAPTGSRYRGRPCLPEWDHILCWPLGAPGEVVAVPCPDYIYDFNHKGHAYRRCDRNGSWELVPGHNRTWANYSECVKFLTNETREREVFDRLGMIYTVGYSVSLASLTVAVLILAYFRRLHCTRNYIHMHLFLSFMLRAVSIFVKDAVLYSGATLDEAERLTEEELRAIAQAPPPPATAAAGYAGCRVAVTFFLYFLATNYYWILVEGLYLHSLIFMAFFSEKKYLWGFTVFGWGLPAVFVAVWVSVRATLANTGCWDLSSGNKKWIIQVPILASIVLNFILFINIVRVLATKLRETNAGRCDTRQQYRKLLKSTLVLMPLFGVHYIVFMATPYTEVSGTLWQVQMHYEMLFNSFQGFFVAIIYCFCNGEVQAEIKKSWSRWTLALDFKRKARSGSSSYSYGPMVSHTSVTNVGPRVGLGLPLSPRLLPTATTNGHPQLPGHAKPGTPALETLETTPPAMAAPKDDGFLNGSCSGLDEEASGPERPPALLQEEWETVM

This assay addresses Parathyroid hormone/parathyroid hormone-related peptide receptor (Homo sapiens) (UniProt Q03431). As to the kind of experiment: qHTS for PTHR1 Agonists: Primary Screen. Further: nearly all actives have a fitted effect of over 55% in size. Conditions: HEK293 GP2 PTHR1 cells, GloSensor cAMP luminescence, 1 h; series mostly up to 115 µM. From the text:
The goal of the proposed studies is to discover new compounds that act as potent agonists on the parathyroid hormone receptor type-1 (PTHR1). The PTHR1 plays critical roles in maintaining blood calcium and phosphate levels, as well as in controlling bone remodeling. PTHR1 agonists could thus be useful for treating diseases such as hypoparathyroidism and osteoporosis. In the former disease, an agonist drug would help maintain normal blood calcium and phosphate levels under conditions of parathyroid hormone deficiency. In the latter disease, an agonist drug would stimulate new bone formation and thus reduce the risk of fracture, under conditions of bone fragility, as occurs in aging.
To that end, we performed a quantitative high-throughput screening (qHTS) of the Molecular Libraries Probe Centers Network (MLPCN) compound libraries at the NIH Chemical Genomics Center (NCGC) for the parathyroid hormone receptor type-1 (PTHR1) using a unique HEK-293-derived cell line (GP2) that expresses the PTHR1 and a glosensor cAMP reporter construct.
NIH Molecular Libraries Probe Production Centers Network [MLPCN]
NIH Chemical Genomics Center [NCGC]
Assay Submitter (PI): Thomas Gardella, Massachusetts General Hospital
4 microL are dispensed into a 1536-well micro plate to yield 3,000 cells/well. The plates are then incubated overnight, after which 4 microL of 0.5 mM of BIoTium Luciferin plus 0.5 mM IBMX are added. They are then incubated at 37 degree for one hour before 23 nL of compounds are added through pinning and then incubated at 37 degree again for another hour. After the plates are kept at room temperature for 15 min before they are read on the ViewLux to measure luminescence.
In general terms: In qHTS, concentration-response curves come from the screen itself.
With `O=C(CSc1nccn1C1CCCC1)Nc1cc(C(F)(F)F)ccc1Cl`, the Potency entry is “inactive”.
For `COc1ccc(C2c3c(oc4ccccc4c3=O)C(=O)N2Cc2ccc3c(c2)OCO3)cc1` (stereo not given) the value was “inactive”; for `Cc1ccc(CNC(=O)CCC(=O)N2Cc3ccccc3Oc3ncccc32)cc1`, “inactive”; for `COc1ccc(NC(=O)Cn2c(=O)cc(C)c3c(C)nn(-c4cccc(Cl)c4C)c32)cc1OC`, “inactive”.
On to `CC(C)c1ccc(NC(=O)c2ccc(Cn3nc(N4CCN(c5ccccc5)CC4)ccc3=O)o2)cc1`, for which the Potency entry was “inactive”.
For `CCc1nc2c(cnn2-c2ccc(C)cc2)c(=O)n1-c1ccc(C)cc1` the value was “inactive”; for `CCOc1ccc(-c2cc(C)n3nc(C(=O)Nc4ccc(C)c(C)c4)cc3n2)cc1`, “inactive”.
In the case of `Cc1c(NC(=O)c2cc(=O)c3ccccc3o2)c(=O)n(-c2ccccc2)n1C`, the Potency result is “inactive”.
Consider `CC1CCCN(c2csc3ccc(F)cc3c2=O)C1` (stereo not given), for which the Potency entry was “inactive”.
Then `Cc1ccc(C)c(N2CCN(C(=O)CN3C(=O)COc4ccc(S(=O)(=O)N5CCCCCC5)cc43)CC2)c1`, with “inactive”; and `Cc1c(Cl)cccc1NC(=O)N1CCN(C(=O)c2nsc3ccccc23)CC1`, with “inactive”.
With `Cc1ccc(C)c(N2CCN(c3ccc4cc(S(=O)(=O)N5CCC(C)CC5)ccc4n3)CC2)c1`, the Potency entry was “inactive”.
Then `O=C(O)c1ccc(CSc2nc3cccnc3n2Cc2cccc(F)c2)cc1`, with “inactive”; and `COc1ccc(CCNc2nc3c(-c4cccc(F)c4)nnn3c3ccccc23)cc1OC`, with “inactive”.
For `Cn1c(=O)c(C(=O)O)nn(-c2ccccc2)c1=O` the value was “inactive”.
On to `Cc1ccc(C)c(NC(=O)CSC2=Nc3ccccc3N=C(c3ccc(F)cc3)C2)c1`, for which the Potency entry was “inactive”.
For `COc1ccccc1C(=O)OCc1cc(=O)n2nc(-c3cccs3)sc2n1` the value was “inactive”; for `CCCn1c2ccccc2c2cnn(CC(=O)NCC3CCN(Cc4ccc(C)cc4)CC3)c(=O)c21`, “inactive”.
Then `Cc1cc(OCC(=O)Nc2ncn[nH]2)c(C)c(C)c1Br`, with “inactive”.
Then `COc1cc(NC(=O)c2nc3ccccc3nc2C)cc(OC)c1OC`, with “inactive”.
As to `COc1ccccc1NC(=O)C(=O)c1cc(C)n(-c2ccccc2F)c1C`, the Potency result is “inactive”.
Then `CCCCn1c(SCC(=O)N2CCCC2=O)nc2cc(S(N)(=O)=O)ccc21`, with “inactive”; and `CCN(CC)c1ccc(NS(=O)(=O)c2cc(-c3cc(C)no3)ccc2C)c(C)c1`, with “inactive”; and `c1ccc(CSc2ncnc3c2sc2nc(N4CCOCC4)c4c(c23)CCCC4)cc1`, with “inactive”.
Then `CCC(=O)N1CCc2cc(S(=O)(=O)NC(Cc3ccccc3)C(=O)NCc3ccccc3)ccc21` (stereo not given), with “inactive”.
`CSc1nn(Cc2cccc(C)c2)c(N)c1S(=O)(=O)c1ccccc1`: the Potency entry is “inactive”.
For `O=C(NCCCO)c1nn(-c2ccc(Cl)cc2)nc1CO` the value was “inactive”; for `CCOc1ccc(C(=O)c2cn(Cc3ccccc3OC)c3ccc(F)cc3c2=O)cc1`, “inactive”; for `O=C(Cn1nc(C(F)(F)F)c2c1CCCC2)Nc1ccc(Cl)cc1`, “inactive”.
For `COc1ccc(CCNC(=O)c2nn(C)c3c2CSc2ccccc2-3)cc1OC` the value was “inactive”; for `CCC1CCCCN1CCCNC(=O)c1cc2c(Cl)nc3ccccc3c2s1` (stereo not given), “inactive and 25.1 µM (active)”; for `CCCC(=O)N1CCN(c2nc3c(OC)ccc(C)c3s2)CC1`, “inactive”.
Then `COc1ccc(Cn2cc(C(=O)c3ccc(C)cc3)c(=O)c3cc(OC)c(OC)cc32)cc1`, with “inactive”.
Consider `COc1cc(NC(=O)CCn2nc(C)cc2C)cc(OC)c1OC`, for which the Potency result is “inactive”.
Then `COc1ccccc1CN1CCC(CNC(=O)c2cnn(-c3cccc(Cl)c3)c2C2CCN(C(=O)OC(C)(C)C)CC2)CC1`, with “inactive”.
As to `CC(C)Cn1c(C2CC(=O)N(c3ccccc3Cl)C2)nc2ccccc21` (stereo not given), the Potency result is “inactive”.
For `COc1ccc(S(=O)(=O)N2CCN(c3ccc(F)cc3)CC2)cc1-c1noc(C)n1`, the Potency entry is “inactive”.
Then `COc1ccccc1C(=O)NCCn1cc(SCc2ccccc2Cl)c2ccccc21`, with “inactive”; and `CCC(CC)c1nn2cc(-c3ccccc3)nc2s1`, with “inactive”.
Then `COc1ccc(Cn2ccnc2SCC(=O)Nc2ccc3c(c2)OCO3)cc1`, with “inactive”; and `COc1cccc2c1cc1c(=O)n(CC(=O)N3CCN(c4ccccc4)CC3)nc(C)n12`, with “inactive”.
For `CC(=O)N1c2ccc(S(=O)(=O)N3CCCCCC3)cc2CC1C(=O)NCc1ccccc1C` (stereo not given) the value was “inactive”.
Consider `COC(=O)c1cc(NC(=O)CCc2c(C)nc3c4c(C)cc(C)nc4nn3c2C)cc(C(=O)OC)c1`, for which the Potency result is “inactive”.
For `O=C(CSc1nccn1Cc1ccc(F)cc1)NCc1ccccc1` the value was “inactive”.
With `Cc1cc(C)c(NC(=O)CSc2nc3nccnc3c(=O)n2CCc2c[nH]c3ccccc23)c(C)c1`, the Potency result was “inactive”.
For `O=C(NC1CCCCC1)c1ccc(Cn2c(SCc3ccccc3)nc3cccnc32)cc1` the value was “inactive”; for `Cc1cccc(-c2nc(SCC(=O)Nc3cc(C)on3)c3c(=O)n(C)c(=O)n(C)c3n2)c1`, “inactive”; for `COc1ccccc1CNc1ccc(-c2nc(-c3ccccc3C)no2)cc1[N+](=O)[O-]`, “inactive”.
Regarding `CCN(CC)S(=O)(=O)c1ccc2c(c1)nc(CN(C)C(=O)Nc1ccc(Cl)cc1)n2C`, the Potency entry is “inactive”.
Regarding `Cc1ccc(C)c(N2CCN(S(=O)(=O)c3ccc4c(c3)C(C(C)C)C(=O)N4)CC2)c1` (stereo not given), the Potency entry is “inactive”.
For `CC1CCN(S(=O)(=O)c2ccc3c(c2)N(CC(=O)NCCc2ccccc2)C(=O)CO3)CC1` the value was “inactive”.
For `CCCc1nn2c(=O)cc(COC(=O)c3ccc(NC(=O)COc4ccc(F)cc4)cc3)nc2s1` the value was “inactive”; for `COc1cccc(CNC(=O)CCC(=O)N2CC3CCCN3c3ccccc32)c1` (stereo not given), “inactive”; for `COc1ccc(-n2nc(C(=O)NCCc3ccc(Cl)cc3)c3c4ccccc4n(C)c3c2=O)cc1Cl`, “inactive”.
Take `Cc1ccc(C)n1-c1nnc(N2CCC(C(=O)NCc3ccccc3Cl)CC2)s1`: the Potency result is “inactive”.
For `COC(=O)c1c(NC(=O)c2cc(=O)c3c(C)cc(C)cc3o2)sc2c1CCCC2` the value was “inactive”; for `CSc1ccc(CCNC(=O)c2cnn(-c3ccccc3)c2-n2cccc2)cc1`, “inactive”.
Then `COc1cccc(CNC(=O)C2CCC(CNS(=O)(=O)c3cccs3)CC2)c1` (stereo not given), with “inactive”; and `Cc1ccccc1CSc1nc2c([nH]c3ccccc32)c(=O)n1C`, with “inactive”.
Then `CN1CCN(C(CNC(=O)c2ccccc2F)c2ccc3c(c2)OCO3)CC1` (stereo not given), with “inactive”.
On to `COc1ccc(CNc2nc(-c3ccc(Cl)cc3)nn2C(=O)c2ccccc2)cc1`, for which the Potency entry was “inactive”.
Then `CCN(CC)S(=O)(=O)c1ccc2c(c1)N(CC(=O)NCC(C)c1ccccc1)C(=O)CO2` (stereo not given), with “inactive”; and `Cc1ccccc1NC(=O)Cn1cc(C(=O)c2cccs2)c2ccccc21`, with “inactive”; and `Cc1cc(C)cc(NC(=O)Cn2c(=O)c3ccccc3n3nncc23)c1`, with “inactive”.
Then `CC1CCCN(c2cc3c(cc2F)c(=O)c(S(=O)(=O)c2cccc(Cl)c2)cn3Cc2ccccc2)C1` (stereo not given), with “inactive”.
Consider `COc1ccc(OCCn2cc(C(=O)C3CCCCC3)c3ccccc32)cc1`, for which the Potency result is “inactive”.
Then `CCOCCCNC(=O)c1cn(CC)c2ccc(S(=O)(=O)N3CCc4ccccc4C3)cc2c1=O`, with “inactive”; and `COC(=O)c1ccccc1NC(=O)c1ccc(COc2ccccc2Cl)o1`, with “inactive”; and `CN(C)Cc1c(O)ccc2c(=O)c(-c3ccccc3Cl)coc12`, with “inactive”.
For `CCCCC12CN3CC(C)(CN(C1)C3c1ccc(O)c(OC)c1)C2=O` (stereo not given) the value was “inactive”; for `Cc1oc2ncnc(N3CCCCC3)c2c1C(=O)N1CCN(c2cccc(Cl)c2)CC1`, “inactive”; for `CCOc1cc(C2C(C(=O)Nc3ccc(OC)cc3)=C(C)Nc3nc(SC)nn32)ccc1O` (stereo not given), “inactive”.
Then `COc1ccc(OC)c(CNC(=O)CN2C(=O)CCn3nc(-c4cn(C)c5ccccc45)cc32)c1`, with “inactive”.
For the compound `Cc1nc(SCC(=O)Nc2ccc(C(=O)O)cc2)n[nH]1`, the Potency result was “inactive”.
For `Cc1ccc(Cn2c(=O)n(-c3ccc(C)cc3)c(=O)c3c2c2cc(C)ccc2n3C)cc1` the value was “inactive”; for `CCN(Cc1ccccc1)Cc1c(O)ccc2c(=O)c(-c3ccc(Cl)cc3Cl)coc12`, “inactive”.
For `CCCCNC(=O)c1cc(-c2ccc(Cl)c(Cl)c2)on1` the value was “inactive”; for `CCCC12CN3CC(CCC)(CN(C1)C3c1c[nH]c3ccc(OC)cc13)C2=O` (stereo not given), “inactive”; for `Cc1nn2c(=O)cc(COC(=O)CNC(=O)c3ccc(F)cc3)nc2s1`, “inactive”.
Then `COc1cc(Cl)c(NC(=O)C(NS(=O)(=O)c2cccs2)C(C)C)c(OC)c1` (stereo not given), with “inactive”; and `CCCCSc1ncnc2c1sc1nc(N3CCOCC3)c3c(c12)CCCC3`, with 79.4 µM (active); and `CCn1c(=O)c2cc(C(=O)NCCc3ccc(Cl)cc3)sc2c2ccccc21`, with “inactive”.
In the case of `COc1ccc(C)cc1NC(=O)C(=O)NCCc1sc(-c2cccc(C)c2)nc1C`, the Potency entry is “inactive”.
For the compound `CC(=O)c1ccc(NC(=O)C2CCN(S(=O)(=O)c3c(C)noc3/C=C/c3ccc(C)cc3)CC2)cc1`, the Potency entry was “inactive”.
On to `Cc1ccccc1-c1nc(SCC(=O)N(C)c2ccccc2)c2c(=O)n(C)c(=O)n(C)c2n1`, for which the Potency result is “inactive”.
As for `C=Cc1ccc(Cn2c(C(=O)O)c(CNC3CCCC3)c3ccc(C)cc32)cc1`, the Potency result is “inactive”.
Then `O=S(=O)(NCCS(=O)(=O)N1CCN(c2ccccc2)CC1)c1ccc(Cl)cc1`, with “inactive”; and `Cc1nc2ccn(Cc3cccnc3)c(=O)c2cc1C(=O)N1CCN(c2ccccc2F)CC1`, with “inactive”; and `CCOc1ccc(OCC)c(NC(=O)c2c(C)nn(-c3ccccc3)c2-n2cccc2)c1`, with “inactive”.
Then `Cc1ccc(-c2nc3cccc(C)n3c2Nc2ccc3c(c2)OCCO3)cc1`, with “inactive”.
Then `Cc1cc(C)cc(NC(=O)Cn2nc(N3CCN(c4ccccc4)CC3)ccc2=O)c1`, with “inactive”; and `CCOc1ccc(CNCc2c(C(=O)O)c(C)n(Cc3cccc(OC)c3)c2C)cc1OC`, with “inactive”.
As to `O=C(CCS(=O)(=O)c1cc(Br)cc2c1N(C(=O)C1CC1)CC2)Nc1ccc(C(F)(F)F)cc1`, the Potency entry was “inactive”.
For `Cc1ccc(CN2COc3cc(C)c4c(oc(=O)c5ccccc54)c3C2)cc1` the value was “inactive”.
Then `Cc1oc2ccc(O)c(CN3CCOCC3)c2c1C(=O)Nc1cccc(Cl)c1C`, with “inactive”.

Source of the values: PubChem BioAssay AID743266 (National Center for Advancing Translational Sciences (NCATS), 2014).
